# Shown are actives, neighbours in structure and some others; about 1.2% of the full set was active somewhere.
# RGS7-Gao reg: modulates binding of RGS7 to human Galphao; P09471; Multiplexed bead flow cytometry; actives lie on both sides; binding response (% of control), % at 10 µM; 0.35% of 220,000 active; AID 1439; in the data active = binding response below about 49% or above about 150%; inconclusive = no clear call, values can overlap the other calls; inactive = in between;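 note: fluorescent Galphao held in activated GDP-AlF4 state binding bead-coupled RGS7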
# Target sequence (P09471 whole entry, looked up): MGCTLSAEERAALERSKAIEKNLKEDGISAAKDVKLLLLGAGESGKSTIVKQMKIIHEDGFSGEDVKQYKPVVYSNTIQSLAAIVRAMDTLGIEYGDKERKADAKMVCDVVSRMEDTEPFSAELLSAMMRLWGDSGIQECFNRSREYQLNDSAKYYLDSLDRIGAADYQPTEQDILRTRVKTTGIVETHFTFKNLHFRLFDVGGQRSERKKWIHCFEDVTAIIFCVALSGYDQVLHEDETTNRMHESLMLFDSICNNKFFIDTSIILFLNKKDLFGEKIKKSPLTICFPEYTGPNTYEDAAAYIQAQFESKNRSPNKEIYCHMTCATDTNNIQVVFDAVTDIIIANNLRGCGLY
# RGS8-Gao reg: modulates binding of RGS8 to human Galphao; P09471; AID 1423; 0.34% of 220,000 active; response (percent of control binding), % at 10 µM; multiplexed bead flow cytometry; actives lie on both sides; in the data active = response below about 60% or above about 140%; inactive = in between;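 note: Galphao activated as the GDP aluminium fluoride complex binding bead-coupled RGS8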
# GSH fluor: GSH bead compound fluorescence profile; GSH beads flow cytometry, compound fluorescence 488/530 nm; active compounds read high; 0.25% of 190,000 active; fluorescence (KMESF) at 10 µM; in the data active = fluorescence above about 89;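 note: glutathione beads carrying GST-tagged Bcl family fusion proteins plus one bare bead set; values are compound well signal with DMSO vehicle wells as background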
# Avidin fluor: compound fluoresces at 488/530 nm on avidin beads. fluorescence (KMESF) at 10 µM. 0.38% of 220,000 active. AID 1775. compound fluorescence 488/530 nm, flow cytometry; active compounds read high; in the data active = fluorescence above about 47
# RGS4-Gao reg: modulates binding of RGS4 to human Galphao; Multiplexed bead flow cytometry; actives lie on both sides; P09471; 0.33% of 220,000 active; binding response (% of control), % at 10 µM; in the data active = binding response below about 49% or above about 150%; inactive = in between;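 note: fluorescent Galphao activated with aluminum fluoride binding bead-coupled RGS4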
# RGS16-Gao: RGS16-Galphao interaction regulator (human); O15492+P09471; bead-based flow cytometry RGS16-Galphao binding, fluorescence; actives lie on both sides; binding response (% of control), % at 10 µM; 0.38% of 220,000 active; AID 1441; call rule not given here;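 note: Galphao activated by GDP with aluminum fluoride before binding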
# Starred values were filed as active, the others as inactive; ? = inconclusive; · = no result shown; [ ] = dose if it differs, or a comment.
SMILES,RGS7-Gao reg,RGS8-Gao reg,GSH fluor,Avidin fluor,RGS4-Gao reg,RGS16-Gao
COc1ccc(CC2(CO)CCN(CC3=Cc4cc(Cl)ccc4OC3)CC2)cc1,71,79,12,7,70,70
O=C(O)C1CC=CCC1C(=O)Nc1cccc(Cl)c1 (stereo not drawn),102,105,277*,7,102,102
CC1=C(C)CC(C(=O)Nc2cccc(Cl)c2)C(C(=O)O)C1 (stereo not drawn),99,101,46,15,103,104
CCOc1ccc(-n2c(C)nc3cc(C(=O)NCCN4CCOCC4)ccc32)cc1,96,101,104*,7,100,100
Cn1ncc(Cl)c1C(=O)NC1C2CC3CC(C2)CC1C3 (stereo not drawn),98,101,11,20,97,108
CCC1(CC)C(=O)N(C)C(=O)NC1=Nc1ccccc1,103,99,273*,9,104,100
c1ccc2c(c1)CCCC2NC1=NCCC1 (stereo not drawn),105,100,256*,11,105,106
O=C1C2CCCN2C(c2cccc(Br)c2)N1c1ccc(F)cc1 (stereo not drawn),113,101,16,48*,101,104
CC(C(=O)Nc1cccnc1)C1Sc2ccccc2NC1=O (stereo not drawn),110,107,15,7,107,128
C#CCOCCOCCOCCNc1nc(N2CCN(C(=O)[C@H](CCCCN)n3cc([C@@H](N)C(C)CC)nn3)CC2)nc(N2CCN(C(=O)[C@H](Cc3cc4ccccc4[nH]3)n3cc([C@@H](N)CC(C)C)nn3)CC2)n1 (stereo partly drawn),101,106,18,6,109,103
O=[N+]([O-])c1ccc(-c2n(-c3ccccn3)c3ccccc3[n+]2-c2ccccn2)cc1,?,102,·,9,101,107
C/C(=N\NC(=O)COc1cccc(Cl)c1)c1ccc2c(c1)OCCO2,105,99,314*,19,110,108
O=C(Cn1[nH]c(=O)c2ccccc2c1=O)Nc1ccc2c(c1)CCC2,100,100,270*,8,102,105
Cc1ccc(-c2nc3cccnc3s2)cc1NS(C)(=O)=O,-31*,2.3*,18,-2,-22*,-19*
Oc1ccc(C=Nc2cccc3ncccc23)c(O)c1,97,102,23,15,99,101
N#Cc1ccccc1Sc1ccccc1N,14*,12*,25,-2,20*,0.4*
CC1(C)Cc2c(sc3nnn(CC(=O)Nc4ccccc4)c(=O)c23)CO1,?,94,·,92*,127,92
N#CC(=C1N=c2ccccc2=N1)c1c(O)[nH]c2ccccc12,100,98,11,9,90,91
Cc1cc(C)nc(NC2=NCCN2C(=S)Nc2ccc(C)c(C)c2)n1,?,99,·,3,95,100
Cc1ccc(NC(=O)Cn2cccc2C2=NC(c3ccccc3)CO2)cc1C (stereo not drawn),96,105,21,14,101,114
O=C(NCCSCc1ccc(Cl)cc1)c1cccs1,?,100,·,3,98,97
COC(=O)c1ccc(N=CC2=C(O)CC(c3ccccc3)CC2=O)cc1 (stereo not drawn),?,104,·,8,105,105
CCCc1nnc(SCc2ccc(C(=O)OC)o2)n1N,101,107,9,28,105,113
Cc1sc(NC(=O)c2cccs2)c(C(=O)OC(C)C)c1C,105,106,102*,5,110,108
COc1ccc(C2CCCN2C(=S)Nc2ccc(C)cc2Cl)cc1OC (stereo not drawn),113,102,10,12,105,105
SMILES,RGS7-Gao reg,RGS8-Gao reg,GSH fluor,Avidin fluor,RGS4-Gao reg,RGS16-Gao
Cc1ccc(NC(=O)C2CC(=O)N(Cc3ccco3)C2)cc1 (stereo not drawn),?,96,·,7,86,88
CCOC(=O)c1ccc2c(c1)nc(SCC(=O)c1ccco1)n2CC,95,91,255*,5,97,52
N#C/C(=C\c1ccc(F)cc1F)S(=O)(=O)c1ccccn1,?,95,·,4,86,87
CCCC(C(=O)NC(C)(C)C)N(C(=O)c1snc(C(N)=O)c1N)c1ccc2c(c1)OCCO2 (stereo not drawn),136,101,11,47*,116,108
COc1ccccc1NC(=O)NCCCl,137,100,12,92*,104,108
CN1CCN(C(=O)c2cnn3c(C(F)(F)F)cc(-c4cccs4)nc23)CC1,99,104,24,3,100,107
Cc1nnc(SCc2nnc(-c3ccccc3)o2)n(N)c1=O,103,101,264*,8,105,104
CCCn1c(N2CCOCC2)nc2c1c(=O)[nH]c(=O)n2C,119,96,36,60*,105,97
COc1ccc(-n2c3c(cc(C(=O)NNc4ccccc4C)c2=O)C(=O)CC(C)(C)C3)cc1,92,93,12,8,84,86
Cc1occc1-c1nnc(SCCCC(=O)c2ccc(F)cc2)n1C,95,100,259*,8,96,93
Cc1ccc(SCC(=O)Nc2cc([N+](=O)[O-])ccc2O)cc1,103,109,18,13,107,116
C=CCSC1=NC(N)=C(C#N)C2(CCCCC2)C1C(N)=O (stereo not drawn),86,86,19,18,91,36
O=C1C2CCCN2C(c2ccc(Br)cc2)N1c1ccc(F)cc1 (stereo not drawn),96,105,26,7,101,106
Cc1nc(N2CCC(C)CC2)c2nnn(Cc3ccccc3)c2n1,84,84,89*,4,82,38
N#Cc1cccc(NC(=O)CC2CCCCC2)c1,108,107,260*,9,112,116
CN1CCN(c2ccc(CNS(=O)(=O)c3ccc(Cl)cc3)cc2)CC1,?,104,·,5,97,105
COc1ccccc1NC(=O)Nc1ccc(Br)cn1,107,103,266*,6,106,110
Cc1ccccc1-n1cnnc1SCC(=O)N1CCN(c2ccccc2)CC1,107,101,15,50*,104,102
Cc1cccc(NC(=S)N2CCN(c3ccc(F)cc3)CC2)c1,101,104,9,9,103,107
CC(Nc1nc(N2CCNCC2)nc2ccccc12)c1ccccc1 (stereo not drawn),105,110,10,25,106,103
Cn1c(=O)[nH]c(=O)c2[nH]c(NCCCN3CCOCC3)nc21,105,95,26,48*,109,121
CCOC(=O)/C(C#N)=C(\O)c1ccc(NC(=O)c2ccc([N+](=O)[O-])cc2)cc1,?,107,·,59*,127,132
O=C(O)CCNc1cc2ccccc2cc1C(=O)O,102,96,255*,6,105,92
